Bioassay records as filed in PubChem.
The list is not random: actives were taken first. Their share in the collection is about 19%.
HT1080 IDH1KD tx – toxicity to HT-1080 IDH1 knockdown cells (counter line) | HT-1080 IDH1 knockdown viability, ATP luminescence, 48 h | Potency, µM (top dose mostly 46.1 µM), for the others: at the highest dose activity, negative = toxicity, hits mostly cytotoxic | 2% of 360,000 active | AID 686971;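 also: potency is read from the fitted curve at half-maximal effect; 0% = DMSO wells and -100% = cell-free medium wells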
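Assay cells: HT-1080 with IDH1 knockdown, 750 per well, RPMI/5% FBS. Exposure: 48 h at 37 °C following 2 h pre-incubation. Read: CellTiter-Glo luminescence; fitted concentration-response, curve class assigned.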
DT40 TDP1 CPT – growth inhibition of DT40 Tdp1-/-;hTDP1 cells with camptothecin (screen for TDP1 inhibitors); chicken DT40 Tdp1-/-;hTDP1 cells + 20 nM CPT, ATP luminescence, 48 h; Potency, µM (top dose mostly 46.2 µM), for the others: at the top dose activity change, negative = growth inhibition, hits mostly inhibitors; 12% of 420,000 active; AID 686979; also: potency is read from the fitted curve at half-maximal effect; nearly all actives have a fitted effect of over 55% in size
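Cell growth measured by CellTiter-Glo luminescence after a minimum 48 h, 37 C compound exposure with 20 nM CPT in Tdp1-knockout DT40 cells stably expressing hTDP1, seeded 400/well; qHTS titration format.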
HT1080NT lethal – kills 2HG-producing HT-1080-NT fibrosarcoma cells | Potency, µM (highest dose often 46.1 µM), without a hit: top-dose activity, negative = less viability, usual class: cytotoxic | 1.6% of 360,000 active | HT-1080-NT fibrosarcoma viability, CellTiter-Glo ATP luminescence, 48 h;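 also: NT is the 2HG producing partner of a matched IDH1 knockdown line; potency is read from the fitted curve at half-maximal effect; 0% = DMSO-treated cells and -100% = media-only wells without cells; nearly all actives have a fitted effect of over 55% in size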
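Compounds were tested in concentration-response format on HT-1080-NT cells for 48 hours at 37 degrees C. Cell viability came from CellTiter-Glo luminescence; curves were classified by r2, response magnitude and activity.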
DT40 TDP1 no CPT – qHTS for Inhibitors of human tyrosyl-DNA phosphodiesterase 1 (TDP1): qHTS in cells in absence of CPT; 15% of 420,000 active; DT40 Tdp1-/- hTDP1 cells, no CPT, ATP luminescence, 48 h; Potency, µM (top dose mostly 46.2 µM), without a hit: top-dose activity change, negative = growth inhibition, usual class: inhibitors; AID 686978, 2013; also: potency is read from the fitted curve at half-maximal effect; nearly all actives have a fitted effect of over 55% in size
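Growth of hTDP1-complemented DT40 Tdp1-knockout cells is measured by ATP luminescence after at least 48 hr compound exposure at 37 °C, with DMSO substituting for the 20 nM CPT used in the parallel screen.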
IL1B secr inh – inhibitors of inflammasome signaling (IL-1 beta secretion). THP-1 LPS/ATP IL-1B secretion, AlphaLISA, 16 h; stronger effect = lower value. activity change, % at 57.5 µM. 4.7% of 360,000 active. AID 743279; in the data active = activity change below about -50%; inconclusive = mostly about -30% to -49%
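THP-1 cells pretreated 1 hr with compounds (up to 57.5 uM final), then stimulated with LPS (250 ng/mL final) plus ATP (1.25 mM final); secreted IL-1B measured by AlphaLISA after 16 hr, decreased signal indicating inhibition.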
uPA generation – cell surface uPA generation inhibition; 0.31% of 330,000 active; Potency, µM (top dose mostly 38.3 µM), for inactives: top-dose activity change, negative = inhibition, hits mostly inhibitors; cell surface uPA generation assay, qHTS; active = well fitted inhibition curve with a large enough effect; inconclusive = small, poorly fitted or top-dose-only effect; inactive = no such curve, though single readings can be large or run the other way; tested in mouse RAW 264.7 cells; also: potency is read from the fitted curve at half-maximal effect; nearly all actives have a fitted effect of over 55% in size
* = called active by the depositor; [ ] = remark or other dose. Unless noted, calls follow the shape of the dose curve; as a rule, active = well fitted curve in the direction sought with a large enough effect; inconclusive = small, poorly fitted or top-dose-only effect, or another doubt; inactive = no such curve, though single readings can be large; an effect the other way counts as inactive or inconclusive. Unless noted, % is scaled to controls: 0 for no effect and ±100 for the full control effect.

Screening O=C(Nc1ccc(Cl)c(Cl)c1)C1CC(=O)N(c2ccc(Br)cc2)C1 (stereo not drawn) returned HT1080 IDH1KD tx -26%[9.24 µM], DT40 TDP1 CPT inconclusive, HT1080NT lethal inconclusive, DT40 TDP1 no CPT inconclusive, IL1B secr inh -60* and uPA generation 2%.
For CCOC(=O)CNC(=O)N(CCOC)CC1CCCN(C2Cc3ccccc3C2)C1 (stereo not drawn) the results were HT1080 IDH1KD tx -4%, DT40 TDP1 CPT -14%, HT1080NT lethal 6%, DT40 TDP1 no CPT 17%, IL1B secr inh 8 and uPA generation inconclusive.
For COc1ccc(NS(=O)(=O)c2cccc(C(=O)N3CCCCCC3)c2)cc1 the results were HT1080 IDH1KD tx -2%, DT40 TDP1 CPT -20%, HT1080NT lethal -1%, DT40 TDP1 no CPT -20%, IL1B secr inh -2 and uPA generation -6%.
Screening COc1cc(CC(=O)OCC(=O)N(C)C2CCCCC2)cc(OC)c1OC returned HT1080 IDH1KD tx -1%, DT40 TDP1 CPT inconclusive, HT1080NT lethal -3%, DT40 TDP1 no CPT 21µM*, IL1B secr inh 0 and uPA generation 2%.
`Cc1ccc([C@H]2C(C(=O)O)=CC[C@@H](c3ccc4c(c3)OCO4)N2S(=O)(=O)c2ccc(C)cc2)cc1` gave HT1080 IDH1KD tx -6%, DT40 TDP1 CPT -23%, HT1080NT lethal -16%, DT40 TDP1 no CPT -28%, IL1B secr inh 4 and uPA generation 5%.
For N#C/C(=N\Nc1ccc(S(=O)(=O)N2CCOCC2)cc1)C(N)=S the results were HT1080 IDH1KD tx -15%, DT40 TDP1 CPT inconclusive, HT1080NT lethal -21%, DT40 TDP1 no CPT inconclusive, IL1B secr inh -7 and uPA generation 0%.
For CCCCCN(C(=O)CN1CCC(Cc2ccccc2)CC1)c1c(N)n(CCCC)c(=O)[nH]c1=O the results were HT1080 IDH1KD tx -9%, DT40 TDP1 CPT -30%, HT1080NT lethal -9%, DT40 TDP1 no CPT inconclusive, IL1B secr inh -78* and uPA generation 0%.
For CCOc1ccc(NC(=S)N2CCN(S(=O)(=O)c3ccc(OC)cc3)CC2)cc1 the results were HT1080 IDH1KD tx -12%, DT40 TDP1 CPT -17%, HT1080NT lethal -3%, DT40 TDP1 no CPT inconclusive, IL1B secr inh -12 and uPA generation 8%.
Cc1ccc(C)c(NS(=O)(=O)c2cc(C(=O)NCCSC3CCCCC3)ccc2C)c1 was read as HT1080 IDH1KD tx inconclusive, DT40 TDP1 CPT inconclusive, HT1080NT lethal inconclusive, DT40 TDP1 no CPT 23µM*, IL1B secr inh inconclusive and uPA generation -18%.
O=C(CCSC1=NCCCN1)c1ccc(F)cc1 was read as HT1080 IDH1KD tx 2%, DT40 TDP1 CPT 1.8µM*, HT1080NT lethal -3%, DT40 TDP1 no CPT 2.9µM*, IL1B secr inh -4 and uPA generation 2%.
`CCOc1cc(C2C(C(=O)OC)=C(C)NC3=C2C(=O)c2ccccc23)c(Br)cc1OC` (stereo not drawn) gave DT40 TDP1 CPT -30% and DT40 TDP1 no CPT inconclusive.
O=C(NCc1cccnc1)c1ccccc1CCc1ccccc1 was read as HT1080 IDH1KD tx -1%, DT40 TDP1 CPT inconclusive, HT1080NT lethal -5%, DT40 TDP1 no CPT -16%, IL1B secr inh 15 and uPA generation -8%.
`CCc1ccc(C2C(C#N)=C(N)Oc3cc(N)ccc32)cc1` (stereo not drawn) gave HT1080 IDH1KD tx -16%, DT40 TDP1 CPT inconclusive, HT1080NT lethal -24%, DT40 TDP1 no CPT inconclusive, IL1B secr inh 1 and uPA generation 1%.
`CCOc1cc(C2C(C(=O)OC)=C(C)NC3=C2C(=O)c2ccccc23)c(Br)cc1O` (stereo not drawn) gave DT40 TDP1 CPT inconclusive and DT40 TDP1 no CPT 18µM*.
Screening CC(=O)c1ccc(NC(=O)c2noc3c2CSc2ccccc2-3)cc1 returned DT40 TDP1 CPT 15µM* and DT40 TDP1 no CPT 9.2µM*.
`CCc1nc(SC)ncc1C(=O)NCc1cccc(Br)c1` gave DT40 TDP1 CPT 5% and DT40 TDP1 no CPT 1%.
`OC(CNC1CCCC1)COc1ccc(-c2ccccc2)cc1` (stereo not drawn) gave HT1080 IDH1KD tx inconclusive, DT40 TDP1 CPT inconclusive, HT1080NT lethal inconclusive, DT40 TDP1 no CPT inconclusive, IL1B secr inh -63* and uPA generation 2%.
Screening NS(=O)(=O)c1ccc(CCNc2ccnc3cc(Cl)ccc23)cc1 returned HT1080 IDH1KD tx -15%, DT40 TDP1 CPT inconclusive, HT1080NT lethal -4%, DT40 TDP1 no CPT 15µM*, IL1B secr inh 2 and uPA generation -3%.
Screening COc1ccc(C(=O)/C=C/C(=O)N(CC(=O)NC2CCCCC2)Cc2cccs2)c(O)c1 returned HT1080 IDH1KD tx -11%, DT40 TDP1 CPT 1.6µM*, HT1080NT lethal -22%, DT40 TDP1 no CPT 3.3µM*, IL1B secr inh -100* and uPA generation inconclusive.
`c1ccc(Oc2nc(-c3ccccn3)nc3ccccc23)cc1` gave HT1080 IDH1KD tx inconclusive, DT40 TDP1 CPT 2.6µM*, HT1080NT lethal -8%, DT40 TDP1 no CPT 2.1µM*, IL1B secr inh inconclusive and uPA generation -9%.
Screening CCc1ccccc1NC(=S)NNC(=O)c1ccccc1Cl returned HT1080 IDH1KD tx 11%, DT40 TDP1 CPT 6.5µM*, HT1080NT lethal -3%, DT40 TDP1 no CPT 5.8µM*, IL1B secr inh 5 and uPA generation 3%.
For O=C(CCCCCN1C(=O)[C@@H]2Cc3ccccc3CN2C1=O)NCCc1ccccc1 the results were HT1080 IDH1KD tx 4%, DT40 TDP1 CPT inconclusive, HT1080NT lethal 7%, DT40 TDP1 no CPT inconclusive, IL1B secr inh 68 and uPA generation -2%.
For C[C@H]1COC(=O)[C@H](CC(=O)OC(C)(C)C)C/C=C\C[C@@H](CC(=O)N[C@@H](CO)Cc2ccccc2)C(=O)N1 the results were HT1080 IDH1KD tx 8%, DT40 TDP1 CPT inconclusive, HT1080NT lethal -1%, DT40 TDP1 no CPT inconclusive, IL1B secr inh -3 and uPA generation 12%.
Screening CCc1ccc(OCCOCCN2CCN(C)CC2)cc1 returned HT1080 IDH1KD tx 8%, DT40 TDP1 CPT -16%, HT1080NT lethal 5%, DT40 TDP1 no CPT inconclusive, IL1B secr inh 11 and uPA generation 0%.
For CCn1c(C)nc2cc(S(=O)(=O)C(F)(F)F)ccc21 the results were HT1080 IDH1KD tx -7%, DT40 TDP1 CPT inconclusive, HT1080NT lethal -3%, DT40 TDP1 no CPT 16µM*, IL1B secr inh 0 and uPA generation -9%.
For COC(=O)c1cc(S(=O)(=O)NCc2ccc3c(c2)OCO3)cn1C the results were HT1080 IDH1KD tx 20%, DT40 TDP1 CPT 3%, HT1080NT lethal 16%, DT40 TDP1 no CPT -9%, IL1B secr inh 27 and uPA generation 3%.
`Cc1ccc(C)c(NC(=S)NCc2cccs2)c1` gave HT1080 IDH1KD tx 2%, DT40 TDP1 CPT inconclusive, HT1080NT lethal 2%, DT40 TDP1 no CPT 29µM*, IL1B secr inh inactive and uPA generation -4%.
